These results are taken from PubChem BioAssay (NCATS).

Assay [1] concerns Zika virus NS2B-NS3 protease (linked construct). The experiment in a line: Primary screen NINDS Rhodamine qHTS for Zika virus inhibitors (AID 1347160). Also: nearly all actives have a fitted effect of over 55% in size. In short, it runs like this:
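Rhodamine110-peptide cleavage (1.5 µM substrate) by 25 nM linked NS2B-NS3 enzyme at pH 8.0 (Tris, Tween 20), after 15 min RT preincubation with compounds; 15-min fluorescence change normalized to controls and Hill-fitted.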
Background: qHTS replaces the single test concentration by a dilution series.

The target of assay [2] is Calcium and integrin-binding protein 1 (Homo sapiens) (UniProt Q99828). The assay is described as follows: Primary qHTS for Identification of Calcium Integrin Binding Protein 1 (CIB1) Competitor (AID 1508620).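 Also: GST tagged CIB1 binding a fluorescein labelled alphaIIb integrin peptide tracer; top concentration of the series differs between compounds; % is scaled to controls: 0 for no effect and ±100 for the full control effect.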 In short, it runs like this:
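Fluorescence polarization competition: CIB1-GST (1 uM final) preincubated with compound 15 min at room temperature, then FITC-labeled alphaIIb peptide (100 nM final) added for another 15 min. Polarization read at Ex 480/Em 540.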

Assay [3] has as its target Glutathione peroxidase 1 (Homo sapiens) (UniProt P07203). The assay is described as follows: Primary qHTS Assay for Inhibitors of Recombinant Selenoprotein Glutathione Peroxidase 1 (GPX1) (AID 1845191). Also: nearly all actives have a fitted effect of over 65% in size. The method in brief: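 GPX1 10 nM, GR 100 nM, GSH 1 mM, NADPH 0.5 mM, CHP 0.5 mM (final). 30-min cpd preincubation, RT. Ex340/Em450 read t=0, t=15 min.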
Assay [4] deals with Luciferin 4-monooxygenase (Photinus pyralis) (UniProt P08659). The experiment in a line: Primary firefly luciferase (FLuc) qHTS assay for identification of artifact compounds. (AID 1845220). Also: nearly all actives have a fitted effect of over 60% in size. The note with it: outcome: dose series up to 54.1 µM unless noted. In short, it runs like this: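 In this counter-screen for luciferase artifacts, test compounds met substrate (10 uM each luciferin and ATP) before 10 nM enzyme started the reaction. Light output was measured 5 min later.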

The nature of assay [5]: Primary fluorescence-based thiol-reactive (MSTI) qHTS assay for identification of artifact compounds. (AID 1845221).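 Also: thiol-reactive compounds lower the probe fluorescence signal; nearly all actives have a fitted effect of over 65% in size.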 The method in brief:
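Reactivity toward the thiol probe MSTI (4 uM) is scored by fluorescence at Ex/Em 525/598 nm after 1 h at room temperature. Acetyl-MSTI and MSTI define the activity scale.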

The subject of assay [6] is Nanoluciferase (engineered Oplophorus gracilirostris luciferase). The experiment in a line: Primary Nanoluciferase (NLuc) qHTS assay for identification of artifact compounds. (AID 1845222).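 Also: NLuc secreted into diluted conditioned medium of S16 cells.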 In short, it runs like this: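 Using secreted nanoluciferase in S16 culture medium (0.22 um filtered, 1:55 dilution), compounds were preincubated 15 min at RT. Signal was generated with Nano-Glo reagent (1:100) over 5 min.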

Assay [7] is described as follows: Primary redox qHTS assay for identification of artifact compounds. (AID 1845223).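 Also: 0% = DMSO and 100% = reference compound.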 In short, it runs like this: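 Redox-cycling detection via DTT (250 uM final) oxidation coupled to Amplex Red (25 uM)/HRP (250 mU/mL) in HBSS. 15 min preincubation plus 30 min after DTT, room temperature. Ex/Em 525/598 nm; 4-parameter Hill fit against DMSO and 10 uM DA3003.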
The subject of assay [8] is NIH3T3. The assay is described as follows: Cytotoxic Profiling of Annotated Libraries Using Quantitative High-Throughput Screening (AID 1296008). Also: nearly all actives have a fitted effect of over 60% in size. Also: potency is read from the fitted curve at half-maximal effect. As to max response: % is scaled to controls: 0 for no effect and ±100 for the full control effect. The following applies: Five cell lines viability, CellTiter-Glo ATP luminescence, 48-72 h; max response: hits give low values. The method in brief: (§1)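 Compounds were pin-transferred onto cells and incubated 48 or 72 hr at 37 degree Celsius, 95% humidity. CellTiter-Glo was added, plates sat 10 min at room temperature, then ATP-coupled luminescence was imaged as the viability read-out.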

The test system of assay [9] is C33A. The assay is described as follows: Primary qHTS to identify gynecologic anti-cancer compounds using libraries of approved drugs and bioactive compounds (AID 1345084). Also: % is scaled to controls: 0 for no effect and ±100 for the full control effect; nearly all actives have a fitted effect of over 55% in size. The following applies: Gynecologic cancer cell panel viability, ATPlite luminescence, 48 h; series mostly up to 57.5 µM. In short, it runs like this:
(§2)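 Measured: luminescence after ATPlite addition (15 min, RT). Exposure: 48 h, 37 C, 5% CO2.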

For assay [10], the system named is CAOV3. The assay is described as above. The following applies: Gynecologic cancer cell panel viability, ATPlite luminescence, 48 h; series mostly up to 57.5 µM. The method in brief:
as §2
(In general: Cellular ATP, detected with luciferase, serves as a proxy for viable cell number.)

Assay [11] concerns CASKI. The description is as above. The following applies: Gynecologic cancer cell panel viability, ATPlite luminescence, 48 h; series mostly up to 57.5 µM. In short, it runs like this:
as §2

The test system of assay [12] is Es-2. The description is as above. The following applies: Gynecologic cancer cell panel viability, ATPlite luminescence, 48 h; series mostly up to 57.5 µM. In short, it runs like this:
as §2

Assay [13] has as its system Hek293T. The assay is described as above. The following applies: Gynecologic cancer cell panel viability, ATPlite luminescence, 48 h, control line for the selectivity index; series mostly up to 57.5 µM. In short, it runs like this: as §2
Assay [14] relates to JEG-3. Described as above. The following applies: Gynecologic cancer cell panel viability, ATPlite luminescence, 48 h; series mostly up to 57.5 µM. In short, it runs like this: as §2
Assay [15] concerns OV90. Described as above. The note with it: Gynecologic cancer cell panel viability, ATPlite luminescence, 48 h; series mostly up to 57.5 µM. The method in brief:
as §2

Assay [16] relates to PA-1. The description is as above. The note with it: Gynecologic cancer cell panel viability, ATPlite luminescence, 48 h; series mostly up to 57.5 µM. In short, it runs like this: as §2
Assay [17] concerns Tov-21-G. Described as above. The note with it: Gynecologic cancer cell panel viability, ATPlite luminescence, 48 h; series mostly up to 57.5 µM. In short, it runs like this: as §2
For assay [18], the system named is Tov112D. Described as above. The note with it: Gynecologic cancer cell panel viability, ATPlite luminescence, 48 h; series mostly up to 57.5 µM. The method in brief:
as §2

Assay [19] addresses Phospholipid hydroperoxide glutathione peroxidase GPX4 (Homo sapiens) (UniProt P36969). The experiment in a line: Primary qHTS Assay for Inhibitors of Recombinant Selenoprotein Glutathione Peroxidase 4 (GPX4) (AID 1845192). Also: % is scaled to controls: 0 for no effect and ±100 for the full control effect; nearly all actives have a fitted effect of over 65% in size. In short, it runs like this: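 qHTS, GR-coupled: GPX4 200 nM + cpd 30 min RT → GSH 1 mM, NADPH 0.5 mM, GR 100 nM → CHP 0.5 mM start; fluor 340/450 at t0 and t15 min; no-enzyme wells as control.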

The test system of assay [20] is HaCat. The assay is described as follows: Cytotoxic Profiling of Annotated Libraries Using Quantitative High-Throughput Screening (AID 1296008). Also: nearly all actives have a fitted effect of over 60% in size. Also: potency is read from the fitted curve at half-maximal effect. As to max response: % is scaled to controls: 0 for no effect and ±100 for the full control effect. The note with it: Five cell lines viability, CellTiter-Glo ATP luminescence, 48-72 h; max response: hits give low values. In short, it runs like this: as §1

Molecules are shown by their SMILES. A number with no mark means an inactive call. Results filed as inconclusive are left out. Activity calls are given as the source filed them. Calls follow the shape of the dose curve; as a rule, active = well fitted curve in the direction sought with a large enough effect; inconclusive = small, poorly fitted or top-dose-only effect, or another doubt; inactive = no such curve, though single readings can be large; an effect the other way counts as inactive or inconclusive.

Sequence of Phospholipid hydroperoxide glutathione peroxidase GPX4 (Homo sapiens) (P36969 whole entry, looked up): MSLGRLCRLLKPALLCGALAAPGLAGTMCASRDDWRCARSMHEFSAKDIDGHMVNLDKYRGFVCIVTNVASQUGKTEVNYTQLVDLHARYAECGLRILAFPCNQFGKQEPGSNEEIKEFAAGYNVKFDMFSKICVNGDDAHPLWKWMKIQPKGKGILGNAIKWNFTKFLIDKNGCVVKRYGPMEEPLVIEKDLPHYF
Sequence of Calcium and integrin-binding protein 1 (Homo sapiens) (Q99828 whole entry, looked up): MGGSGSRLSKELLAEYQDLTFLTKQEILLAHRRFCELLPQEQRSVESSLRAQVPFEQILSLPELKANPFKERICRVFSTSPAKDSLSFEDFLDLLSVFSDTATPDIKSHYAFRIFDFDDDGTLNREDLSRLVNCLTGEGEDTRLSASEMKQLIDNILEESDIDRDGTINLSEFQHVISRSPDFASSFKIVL
Sequence of Glutathione peroxidase 1 (Homo sapiens) (P07203 whole entry, looked up): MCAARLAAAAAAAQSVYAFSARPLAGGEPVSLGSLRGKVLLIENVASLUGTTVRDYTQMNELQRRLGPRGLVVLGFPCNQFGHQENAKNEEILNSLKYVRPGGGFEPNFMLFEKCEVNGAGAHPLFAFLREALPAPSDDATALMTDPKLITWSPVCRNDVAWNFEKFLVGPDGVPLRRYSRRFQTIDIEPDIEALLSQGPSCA

On to `C[C@H]1CCC[C@H](O)CCC/C=C/c2cc(O)cc(O)c2C(=O)O1`, for which the Potency entry in [1], in [2], in [3], in assay [5], in assay [6] and in assay [7] was “inactive” in each case. The Potency entry in assay [9], in assay [10], in assay [11], in assay [12], in [13] and in assay [14] was “inactive” in each case. Besides, the Potency result in [15], in [16], in assay [17] and in assay [18] was “inactive” throughout. Also, the compound was classed as inactive in assay [4] and in [8].
With `Cc1ccccc1C1=CCN(C)CC1`, the Potency entry in assay [1], in assay [2], in assay [3], in [19], in assay [6] and in [10] was “inactive” throughout. In addition, the Potency result in assay [11], in assay [12], in assay [13], in [14], in [15] and in assay [16] was “inactive” in each case. Moreover, the Potency entry in assay [17] and in assay [18] was “inactive” each time. In addition, the call in [4] was inactive. The max response in [20] was -6.61%.
On to `C[C@H](Nc1ncnc2nc[nH]c12)c1nc2ccc(F)cc2c(=O)n1-c1ccccc1`, for which the Potency result in [1], in assay [2], in assay [3], in assay [19], in assay [5] and in assay [6] was “inactive” in each case. For the same compound, the Potency entry in [7], in assay [9], in assay [10], in assay [11], in [12] and in [14] was “inactive” throughout. For the same compound, the Potency result in assay [15], in assay [16], in assay [17] and in [18] was “inactive” in each case. In addition, the result in [4] was inactive. Also, in assay [8], the Potency is 13 µM (active).
On to `CCOC(=O)Nc1ccc(NCc2c(C)cc(C)cc2C)cc1N`, for which the Potency entry in [1], in [2], in [3], in assay [19], in assay [6] and in [7] was “inactive” in each case. The Potency entry in [9], in assay [11], in [12], in [13], in [14] and in assay [15] was “inactive” in each case. Also, the Potency result in [16], in assay [17] and in assay [18] was “inactive” each time. Also, the outcome in assay [4] was inactive. In addition, the max response in assay [8] was 0.149%.
Regarding `Clc1ccc([C@]23CNC[C@H]2C3)cc1Cl`, the Potency result in assay [1], in assay [2], in assay [19], in assay [5], in [6] and in assay [7] was “inactive” in each case. Further, the Potency result in assay [9], in assay [10], in [11], in [12], in [13] and in [14] was “inactive” throughout. Besides, the Potency result in assay [15], in assay [16], in [17] and in [18] was “inactive” each time. Moreover, the compound was classed as inactive in [4] and in assay [20]. Moreover, the max response in [8] was 1.31%.
`C=C1C(=O)OC2/C=C(\COO)CC/C=C(\COC(C)=O)CC(OC(=O)C(C)CC)C12` (stereo not given): the Potency result in assay [1], in [2], in assay [3], in assay [19], in assay [5] and in assay [6] was “inactive” each time. In addition, the Potency entry in [7], in [9], in [10], in assay [11], in [12] and in assay [14] was “inactive” throughout. The Potency result in [16], in assay [17] and in assay [18] was “inactive” in each case. Further, the compound was classed as inactive in [4] and in assay [20].
